# Reference: the supplement of paper PMC8728848
# About 410 targets per protein were measured; listed, in parts, are those with the strongest signals and a random draw of the rest.
# How the values were obtained:
# Experiment in all cases: glycan array binding signal (z-score within array); higher = stronger binding
# Conditions in all cases: glycan notation: IUPAC condensed, linker removed
# [1] = target: Fuc(a1-2)Gal(b1-3)GlcNAc(b1-2)Man(a1-3)[Fuc(a1-2)Gal(b1-3)GlcNAc(b1-2)Man(a1-6)]Man(b1-4)GlcNAc(b1-4)[Fuc(a1-6)]GlcNAc
# How it was run: (§1)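 The Consortium for Functional Glycomics database supplied 3228 glycan arrays, of which those lacking an available protein sequence were dropped. The binding signal, a within-array Z-score, was averaged across arrays of the same protein sequence and across linkers. Negative scores can be read as non-binding.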
# [2] = target: Fuc(a1-2)Gal(b1-3)GlcNAc(b1-3)[Fuc(a1-2)Gal(b1-3)GlcNAc(b1-6)]GalNAc
# How it was run: as §1
# [3] = target: Fuc(a1-2)Gal(b1-3)[Fuc(a1-4)]GlcNAc(b1-3)[Gal(b1-4)GlcNAc(b1-6)]Gal(b1-4)Glc
# How it was run: as §1
# [4] = target: Fuc(a1-2)Gal(b1-4)GlcNAc(b1-3)Gal(b1-4)GlcNAc(b1-2)Man(a1-3)[Fuc(a1-2)Gal(b1-4)GlcNAc(b1-3)Gal(b1-4)GlcNAc(b1-2)Man(a1-6)]Man(b1-4)GlcNAc(b1-4)GlcNAc
# How it was run: as §1
# [5] = target: Fuc(a1-2)[Gal(a1-3)]Gal(b1-4)GlcNAc
# How it was run: as §1
# [6] = target: Fuc(a1-2)[Gal(a1-3)]Gal(b1-4)GlcNAc(b1-3)[Fuc(a1-2)[Gal(a1-3)]Gal(b1-4)GlcNAc(b1-6)]GalNAc
# How it was run: as §1
# [7] = target: Fuc(a1-2)[GalNAc(a1-3)]Gal(b1-3)GlcNAc(b1-6)GalNAc
# How it was run: as §1
# [8] = target: Fuc(a1-3)[Gal(b1-4)]GlcNAc(b1-3)GalNAc
# How it was run: as §1
# Fuc(a1-4)GlcNAc = target: Fuc(a1-4)GlcNAc
# How it was run: as §1
# Fuc(b1-3)GlcNAc = target: Fuc(b1-3)GlcNAc
# How it was run: as §1
# [9] = target: Gal(a1-3)Gal(b1-4)[Fuc(a1-3)]GlcNAc(b1-2)Man(a1-3)[Gal(a1-3)Gal(b1-4)[Fuc(a1-3)]GlcNAc(b1-2)Man(a1-6)]Man(b1-4)GlcNAc(b1-4)GlcNAc
# How it was run: as §1
# Gal(a1-4)GlcNAc = target: Gal(a1-4)GlcNAc
# How it was run: as §1
# [10] = target: Gal(b1-3)GlcNAc(a1-6)Gal(b1-4)GlcNAc
# How it was run: as §1
# [11] = target: Gal(b1-4)GlcNAc(b1-3)Gal(b1-3)GalNAc
# How it was run: as §1
# [12] = target: Gal(b1-4)GlcNAc(b1-3)Gal(b1-3)GlcNAc
# How it was run: as §1
# [13] = target: Gal(b1-4)GlcNAc(b1-3)Gal(b1-4)GlcNAc(b1-2)[Gal(b1-4)GlcNAc(b1-3)Gal(b1-4)GlcNAc(b1-6)]Man(a1-6)[Gal(b1-4)GlcNAc(b1-3)Gal(b1-4)GlcNAc(b1-2)Man(a1-3)]Man(b1-4)GlcNAc(b1-4)GlcNAc
# How it was run: as §1
# [14] = target: Gal(b1-4)GlcNAc(b1-3)Gal(b1-4)GlcNAc(b1-3)Gal(b1-4)GlcNAc(b1-3)Gal(b1-4)GlcNAc(b1-2)[Gal(b1-4)GlcNAc(b1-3)Gal(b1-4)GlcNAc(b1-3)Gal(b1-4)GlcNAc(b1-3)Gal(b1-4)GlcNAc(b1-6)]Man(a1-6)[Gal(b1-4)GlcNAc(b1-3)Gal(b1-4)GlcNAc(b1-3)Gal(b1-4)GlcNAc(b1-3)Gal(b1-4)GlcNAc(b1-2)Man(a1-3)]Man(b1-4)GlcNAc(b1-4)[Fuc(a1-6)]GlcNAc
# How it was run: as §1
# [15] = target: Gal(b1-4)GlcNAc(b1-3)Gal(b1-4)GlcNAc(b1-3)Gal(b1-4)GlcNAc(b1-3)Gal(b1-4)GlcNAc(b1-3)Gal(b1-4)GlcNAc(b1-2)Man(a1-3)[Gal(b1-4)GlcNAc(b1-3)Gal(b1-4)GlcNAc(b1-3)Gal(b1-4)GlcNAc(b1-3)Gal(b1-4)GlcNAc(b1-3)Gal(b1-4)GlcNAc(b1-2)Man(a1-6)]Man(b1-4)GlcNAc(b1-4)[Fuc(a1-6)]GlcNAc
# How it was run: as §1
# [16] = target: Gal3S(b1-3)[Fuc(a1-4)]GlcNAc
# How it was run: as §1
# Gal3S(b1-4)Glc = target: Gal3S(b1-4)Glc
# How it was run: as §1
# [17] = target: Gal3S(b1-4)[Fuc(a1-3)]GlcNAc6S
# How it was run: as §1
# [18] = target: GalNAc(a1-3)GalNAc(b1-3)Gal(a1-4)Gal(b1-4)GlcNAc
# How it was run: as §1
# Glc(b1-6)Glc = target: Glc(b1-6)Glc
# How it was run: as §1
# [19] = target: GlcNAc(a1-4)Gal(b1-4)GlcNAc(b1-3)Gal(b1-4)[Fuc(a1-3)]GlcNAc(b1-3)Gal(b1-4)[Fuc(a1-3)]GlcNAc
# How it was run: as §1
# [20] = target: GlcNAc(b1-2)Man(a1-3)[GlcNAc(b1-2)Man(a1-6)]Man(b1-4)GlcNAc(b1-4)GlcNAc
# How it was run: as §1
# Kdn(a2-3)Gal(b1-3)GlcNAc = target: Kdn(a2-3)Gal(b1-3)GlcNAc
# How it was run: as §1
# [21] = target: Man(a1-2)Man(a1-3)[Man(a1-2)Man(a1-6)]Man
# How it was run: as §1
# [22] = target: Man(a1-2)Man(a1-3)[Man(a1-6)]Man(a1-6)[Man(a1-2)Man(a1-3)]Man(b1-4)GlcNAc(b1-4)GlcNAc
# How it was run: as §1
# [23] = target: Man(a1-2)Man(a1-6)[Man(a1-3)]Man(a1-6)[Man(a1-2)Man(a1-2)Man(a1-3)]Man
# How it was run: as §1
# [24] = target: Neu5Ac(a2-3)Gal(b1-3)[GlcNAc(b1-6)]GalNAc
# How it was run: as §1
# [25] = target: Neu5Ac(a2-3)Gal(b1-3)[Neu5Ac(a2-6)]GalNAc
# How it was run: as §1
# Neu5Ac(a2-3)Gal(b1-4)Glc = target: Neu5Ac(a2-3)Gal(b1-4)Glc
# How it was run: as §1
# [26] = target: Neu5Ac(a2-3)Gal(b1-4)GlcNAc(b1-2)Man
# How it was run: as §1
# [27] = target: Neu5Ac(a2-3)Gal(b1-4)GlcNAc(b1-3)Gal(b1-4)GlcNAc(b1-3)[Neu5Ac(a2-3)Gal(b1-4)GlcNAc(b1-3)Gal(b1-4)GlcNAc(b1-6)]GalNAc
# How it was run: as §1
# [28] = target: Neu5Ac(a2-3)Gal(b1-4)GlcNAc(b1-3)GalNAc
# How it was run: as §1
# [29] = target: Neu5Ac(a2-3)Gal(b1-4)[Fuc(a1-3)]GlcNAc(b1-6)[Gal(b1-3)]GalNAc
# How it was run: as §1
# [30] = target: Neu5Ac(a2-6)Gal(b1-4)GlcNAc
# How it was run: as §1
# [31] = target: Neu5Ac(a2-6)Gal(b1-4)GlcNAc(b1-3)GalNAc
# How it was run: as §1
# [32] = target: Neu5Ac(a2-6)GalNAc(b1-4)GlcNAc
# How it was run: as §1
# [33] = target: Neu5Ac(a2-6)GlcNAc(b1-4)GlcNAc(b1-4)GlcNAc
# How it was run: as §1
binder,measurement,setting,value
"BC2LB (Burholderia cenocepacia), B4EH85_BURCJ (protein) MGSSHHHHHHSSGENLYFQGHMSQPFTHDDLYALLQLAGNDATAVQANGDQAVLDRMRQFMTAQLVEKLPQYDVFVDIATIPYSFDVGSWQNKVKTDAAGEVVACTVTWAGAPGVLPGAAAKFGVGAVVNYFSKATPH",glycan array binding signal (z-score),[1],-0.135
same,glycan array binding signal (z-score),[2],-0.166
same,glycan array binding signal (z-score),[3],-0.251
same,glycan array binding signal (z-score),[4],0.245
same,glycan array binding signal (z-score),[5],-0.238
same,glycan array binding signal (z-score),[6],6.98
same,glycan array binding signal (z-score),[7],7.53
same,glycan array binding signal (z-score),[8],0.001
same,glycan array binding signal (z-score),Fuc(a1-4)GlcNAc,2.88
same,glycan array binding signal (z-score),Fuc(b1-3)GlcNAc,1.63
same,glycan array binding signal (z-score),[9],0.053
same,glycan array binding signal (z-score),Gal(a1-4)GlcNAc,-0.101
same,glycan array binding signal (z-score),[10],-0.227
same,glycan array binding signal (z-score),[11],-0.131
same,glycan array binding signal (z-score),[12],-0.143
same,glycan array binding signal (z-score),[13],11.3
same,glycan array binding signal (z-score),[14],-0.198
same,glycan array binding signal (z-score),[15],0.012
same,glycan array binding signal (z-score),[16],0.995
same,glycan array binding signal (z-score),Gal3S(b1-4)Glc,1.52
same,glycan array binding signal (z-score),[17],0.149
same,glycan array binding signal (z-score),[18],-0.055
same,glycan array binding signal (z-score),Glc(b1-6)Glc,0.216
same,glycan array binding signal (z-score),[19],1.79
same,glycan array binding signal (z-score),[20],-0.234
same,glycan array binding signal (z-score),Kdn(a2-3)Gal(b1-3)GlcNAc,-0.201
same,glycan array binding signal (z-score),[21],-0.345
same,glycan array binding signal (z-score),[22],-0.397
same,glycan array binding signal (z-score),[23],-0.2
same,glycan array binding signal (z-score),[24],-0.242
same,glycan array binding signal (z-score),[25],2.87
same,glycan array binding signal (z-score),Neu5Ac(a2-3)Gal(b1-4)Glc,5.24
same,glycan array binding signal (z-score),[26],2.39
same,glycan array binding signal (z-score),[27],-0.203
same,glycan array binding signal (z-score),[28],-0.104
same,glycan array binding signal (z-score),[29],-0.247
same,glycan array binding signal (z-score),[30],-0.206
same,glycan array binding signal (z-score),[31],10.1
same,glycan array binding signal (z-score),[32],-0.418
same,glycan array binding signal (z-score),[33],-0.338
